# Values joined by “and” are separate entries in the source; they are usually repeats but may differ in a detail not shown here. Equal values may be shown once. A number with no mark means an inactive call. Records with an inconclusive call do not appear. A call without a number means that no potency is given here. Active and inactive are the calls of the source. Unless noted, the call rests on the fitted dose curve; in most records, active means well fitted curve in the direction sought with a large enough effect in the repeat runs; inconclusive means weak or mixed curves; inactive means no such curve, though single readings can be large; an effect the other way counts as inactive or inconclusive.
# Experiments:
# [1] = qHTS assay for small molecule agonists of the p53 signaling pathway (AID 651631; calls by dose curve; further: nearly all actives have a fitted effect of over 15% in size; further: potency means the concentration at half of the fitted maximal effect)
# Procedure, shortened: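 HCT-116 cells carrying a stable p53 response element–beta-lactamase reporter were plated, rested 5 h at 37 °C, then exposed to compound in DMSO for 16 h at 37 °C; reporter activity was read as FRET substrate fluorescence after 2 h at room temperature.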
# [2] = qHTS assay for small molecules that induce genotoxicity in human embryonic kidney cells expressing luciferase-tagged ATAD5 (AID 651632); further: nearly all actives have a fitted effect of over 15% in size
# Procedure, shortened: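 ATAD5-luc HEK293T, 2,000 cells/well; cpd or DMSO pin-transferred; 16 hr, 37C/5% CO2; Amplite 30 min RT; luminescence.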
# [3] = qHTS assay for small molecule agonists of the p53 signaling pathway - cell viability (AID 651633; calls by dose curve; further: nearly all actives have a fitted effect of over 30% in size; further: potency means the concentration at half of the fitted maximal effect)
# Procedure, shortened: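 p53RE-bla cells, seeded at 4,000 per well and rested 5 h at 37 C/5% CO2, received compounds in DMSO for 16 h at 37 C. CellTiter-Glo was then added, and luminescence was read after 30 min at room temperature to gauge cytotoxicity.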
# [4] = qHTS assay for small molecule disruptors of the mitochondrial membrane potential - cell viability (AID 720634; calls by dose curve;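 further: human HepG2 liver cancer cells; series mostly up to about 83 µM; nearly all actives have a fitted effect of over 20% in size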)
# Procedure, shortened: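 Cells: HepG2, 2,000/well, attached overnight. Compound 1 hr, 37 C/5% CO2. +m-MPI dye, +CellTiter-Glo 30 min RT. Readout: luminescence (ATP).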
# [5] = qHTS assay to test for compound auto fluorescence at 590 nm (red) in HepG2 cells (AID 720674)
# Procedure, shortened: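 Compound auto-fluorescence is scored relative to Rose Bengal sodium, measured at 540/590 nm in live HepG2 cultures after 1 hr compound contact (37 C, 5% CO2).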
# [6] = qHTS assay to test for compound auto fluorescence at 535 nm (green) in HepG2 cells (AID 720675)
# [7] = qHTS assay to test for compound auto fluorescence at 460 nm (blue) in HEK293 cells (AID 720678)
# Procedure, shortened: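 Blue read-out at excitation 405 nm and emission 460 nm follows overnight compound exposure of HEK293 cells at 37C in 5% CO2. Activity is given as auto fluorescence equivalency to triamterene.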
# [8] = qHTS assay to test for compound auto fluorescence at 535 nm (green) in HEK293 cells (AID 720680)
# [9] = qHTS assay to test for compound auto fluorescence at 460 nm (blue) in HEK293 cell free culture (AID 720681)
# Procedure, shortened: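 Test compounds were pinned into cell-free culture medium (DMEM with 10% FBS) and fluorescence was read directly at Ex/Em 405/460 nm. Signals were expressed as fluorescence equivalents of triamterene, with DMSO vehicle as control.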
# [10] = qHTS assay to test for compound auto fluorescence at 590 nm (red) in HEK293 cell free culture (AID 720683)
# Procedure, shortened: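 Tox21 10K library compounds were pinned into cell-free DMEM with 10% FBS and fluorescence was read at excitation 540 nm. Activity is expressed as Rose Bengal sodium equivalency.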
# [11] = qHTS assay to test for compound auto fluorescence at 590 nm (red) in HepG2 cell free culture (AID 720684)
# Procedure, shortened: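 Measured in medium alone (MEM containing 10% FBS) following pintool addition of compound; emission at 590 nm with 540 nm excitation, referenced to Rose Bengal sodium.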
# [12] = qHTS assay to test for compound auto fluorescence at 460 nm (blue) in HepG2 cell free culture (AID 720685)
# Procedure, shortened: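 Compound (23 nL) or DMSO pinned into cell-free MEM with 10% FBS; blue fluorescence read at 405/460 nm excitation/emission, expressed as auto-fluorescence equivalency to triamterene.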
# [13] = qHTS assay to test for compound auto fluorescence at 535 nm (green) in HepG2 cell free culture (AID 720686)
# [14] = qHTS assay to test for compound auto fluorescence at 590 nm (red) in HEK293 cells (AID 720679)
# Procedure, shortened: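 Red channel, Ex/Em 540/590nm; signal expressed as equivalency to Rose Bengal sodium. HEK293, 2,000 cells/well, 10% dialyzed FBS; 23 nL compound pinned after 4-5 hr attachment; overnight 37C/5% CO2 before reading.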
# [15] = qHTS assay to test for compound auto fluorescence at 535 nm (green) in HEK293 cell free culture (AID 720682)
# Procedure, shortened: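 Read-out: 485/535 nm fluorescence intensity, calibrated against fluorescein. Medium only (DMEM + 10% FBS, no cells); test compound or DMSO vehicle added by pintool before plate reading.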
# [16] = qHTS assay to test for compound auto fluorescence at 460 nm (blue) in HepG2 cells (AID 720687)
# Procedure, shortened: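 Cells (2,000/well in MEM with 10% FBS) attached overnight at 37 C, then were exposed to compound or DMSO for 1 hr at 37 C, 5% CO2. Fluorescence read at Ex/Em 405/460 nm, expressed as triamterene-equivalent signal.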
# [17] = target: Glucocorticoid receptor (Homo sapiens) (UniProt P04150); test: qHTS assay to identify small molecule agonists of the glucocorticoid receptor (GR) signaling pathway (AID 720691; active means well fitted activation curve with a large enough effect in the signal ratio in the repeat runs, not every such curve was filed as active; the % refers to the signal ratio)
# Procedure, shortened: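 Fluorescence intensity from LiveBLAzer B/G FRET substrate (2 h, room temperature) reports beta-lactamase expression driven by the glucocorticoid response element in GR-bla HeLa cells after 18 h compound exposure at 37 C.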
# [18] = target: Glucocorticoid receptor (Homo sapiens) (UniProt P04150); test: qHTS assay to identify small molecule antagonists of the glucocorticoid receptor (GR) signaling pathway (AID 720692; active means well fitted inhibition curve with a large enough effect in the signal ratio in the repeat runs, not every such curve was filed as active; the % refers to the signal ratio)
# Procedure, shortened: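 HeLa GR-bla cells; cmpd + dex 5 nM final, 18 h 37 C; LiveBLAzer B/G FRET substrate 2 h RT; fluorescence intensity read. Antagonist mode, qHTS.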
# [19] = qHTS assay for small molecule disruptors of the mitochondrial membrane potential (AID 720635); further: potency means the concentration at half of the fitted maximal effect
# Procedure, shortened: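 HepG2 cells (2,000/well) attached overnight at 37C, then took compound for 1 hr at 37C, 5% CO2. Mito-MPS dye was added for 30 min; fluorescence was read at 490/535 nm (monomers) and 540/590 nm (aggregates).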
# [20] = qHTS assay for small molecules that induce genotoxicity in human embryonic kidney cells expressing luciferase-tagged ATAD5 - cell viability (AID 651634; calls by dose curve; further: nearly all actives have a fitted effect of over 25% in size)
# Procedure, shortened: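 Fluorescence from CellTiter-Fluor, reporting protease activity within live cells, served as the viability read-out. HEK293T cells carrying luciferase-tagged ATAD5 had been treated with compound for 15.5 hr at 37C.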
# Sequence of Glucocorticoid receptor (Homo sapiens) (P04150 whole entry, looked up): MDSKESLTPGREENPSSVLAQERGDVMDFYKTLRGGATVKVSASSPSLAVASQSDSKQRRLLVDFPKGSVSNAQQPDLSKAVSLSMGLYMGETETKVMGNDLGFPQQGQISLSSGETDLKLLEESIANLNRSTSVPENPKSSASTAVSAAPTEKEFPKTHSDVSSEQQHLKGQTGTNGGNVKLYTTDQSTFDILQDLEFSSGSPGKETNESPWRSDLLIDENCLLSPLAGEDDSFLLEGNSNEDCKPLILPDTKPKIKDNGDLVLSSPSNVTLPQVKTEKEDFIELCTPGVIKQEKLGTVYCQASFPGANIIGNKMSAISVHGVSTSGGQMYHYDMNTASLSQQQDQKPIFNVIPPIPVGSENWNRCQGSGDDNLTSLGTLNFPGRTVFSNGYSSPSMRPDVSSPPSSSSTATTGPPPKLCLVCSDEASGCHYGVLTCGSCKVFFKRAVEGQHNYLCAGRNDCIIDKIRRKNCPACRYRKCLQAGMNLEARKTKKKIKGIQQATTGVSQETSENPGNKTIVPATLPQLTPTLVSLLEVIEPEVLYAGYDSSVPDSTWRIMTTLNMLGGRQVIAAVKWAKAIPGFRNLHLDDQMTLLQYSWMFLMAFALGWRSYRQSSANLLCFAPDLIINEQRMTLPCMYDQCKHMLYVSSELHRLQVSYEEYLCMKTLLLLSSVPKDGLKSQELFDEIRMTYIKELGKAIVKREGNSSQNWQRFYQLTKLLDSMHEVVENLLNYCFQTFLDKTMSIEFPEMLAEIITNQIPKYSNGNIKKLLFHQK
smiles,measurement,setting,value
OC1CCCc2ccccc21 (stereo unspecified),Potency,[1],inactive
same,Potency,[2],inactive
same,Potency,[3],inactive
same,Potency,[4],inactive
same,Potency,[5],inactive
same,Potency,[6],inactive
same,Potency,[7],inactive
same,Potency,[8],inactive
same,Potency,[9],inactive
same,Potency,[10],inactive
same,Potency,[11],inactive
same,Potency,[12],inactive
same,Potency,[13],inactive
COc1ccc(NC(=O)CC(C)=O)cc1,Potency,[1],inactive
same,Potency,[2],inactive
same,Potency,[3],inactive
same,Potency,[4],inactive
same,Potency,[5],inactive
same,Potency,[6],inactive
same,Potency,[7],inactive
same,Potency,[14],inactive
same,Potency,[8],inactive
same,Potency,[9],inactive
same,Potency,[15],inactive
same,Potency,[10],inactive
same,Potency,[11],inactive
same,Potency,[13],inactive
same,Potency,[16],inactive
FC(F)(F)c1cccc(Cl)c1,Potency,[1],inactive
same,Potency,[2],inactive
same,Potency,[3],inactive
same,Potency,[4],inactive
same,Potency,[5],inactive
same,Potency,[6],inactive
same,Potency,[7],inactive
same,Potency,[14],inactive
same,Potency,[8],inactive
same,Potency,[9],inactive
same,Potency,[15],inactive
same,Potency,[10],inactive
same,Potency,[11],inactive
same,Potency,[12],inactive
same,Potency,[13],inactive
same,Potency,[17],inactive
same,Potency,[18],inactive
NC(=S)NC(N)=S,Potency,[1],inactive
same,Potency,[2],inactive
same,Potency,[3],inactive
same,Potency,[4],inactive
same,Potency,[19],inactive
same,Potency,[5],inactive
same,Potency,[6],inactive
same,Potency,[7],inactive
same,Potency,[8],inactive
same,Potency,[9],inactive
same,Potency,[15],inactive
same,Potency,[10],inactive
same,Potency,[11],inactive
same,Potency,[13],inactive
same,Potency,[16],inactive
same,Potency,[17],inactive
same,Potency,[18],inactive
Oc1c(I)cc(Cl)c2cccnc12,Potency,[1],29.8 µM (active)
same,Potency,[2],inactive
same,Potency,[3],16.8 µM (active) and 19.3 µM (active)
same,Potency,[4],inactive
same,Potency,[19],48.5 µM (active)
same,Potency,[5],inactive
same,Potency,[6],inactive
same,Potency,[7],inactive
same,Potency,[14],inactive
same,Potency,[8],inactive
same,Potency,[9],inactive
same,Potency,[15],inactive
same,Potency,[10],inactive
same,Potency,[11],inactive
same,Potency,[12],inactive
same,Potency,[16],inactive
OC12N=C(c3ccccc3)SC1Cc1cc(Cl)ccc12 (stereo unspecified),Potency,[1],inactive
same,Potency,[2],inactive
same,Potency,[3],inactive
same,Potency,[20],inactive
same,Potency,[19],17.2 µM (active)
same,Potency,[5],inactive
same,Potency,[6],inactive
same,Potency,[7],inactive
same,Potency,[14],inactive
same,Potency,[8],inactive
same,Potency,[9],inactive
same,Potency,[15],inactive
same,Potency,[10],inactive
same,Potency,[11],inactive
same,Potency,[12],inactive
same,Potency,[13],inactive
same,Potency,[16],inactive
CC(C)(C)NSc1nc2ccccc2s1,Potency,[1],inactive
same,Potency,[2],inactive
same,Potency,[3],inactive
same,Potency,[4],inactive
same,Potency,[19],24.8 µM (active)
same,Potency,[5],inactive
same,Potency,[6],inactive
same,Potency,[7],inactive
same,Potency,[14],inactive
same,Potency,[8],inactive
same,Potency,[9],inactive
same,Potency,[15],inactive
same,Potency,[10],inactive
same,Potency,[11],inactive
same,Potency,[12],inactive
same,Potency,[16],inactive
same,Potency,[17],inactive
O=C1CCCCCCCCCCCCCCCO1,Potency,[1],inactive
same,Potency,[2],inactive
same,Potency,[3],inactive
same,Potency,[4],inactive
same,Potency,[19],inactive
same,Potency,[5],inactive
same,Potency,[6],inactive
same,Potency,[7],inactive
same,Potency,[14],inactive
same,Potency,[8],inactive
same,Potency,[9],inactive
same,Potency,[15],inactive
same,Potency,[10],inactive
same,Potency,[11],inactive
same,Potency,[12],inactive
same,Potency,[13],inactive
same,Potency,[17],inactive
CCCCC(CC)CN1CN(CC(CC)CCCC)CC(C)(N)C1 (stereo unspecified),Potency,[1],inactive
same,Potency,[2],inactive
same,Potency,[3],inactive
same,Potency,[4],inactive
same,Potency,[19],inactive
same,"fluorescence, relative to Rose Bengal",[5],0.775% [at 18.6 µM]
same,"fluorescence, % of fluorescein control",[6],0.0031% [at 18.6 µM]
same,"fluorescence, % of triamterene",[7],-0.206% [at 18.6 µM]
same,"fluorescence, % of fluorescent control",[14],-0.0426% [at 18.6 µM]
same,"fluorescence, % of fluorescein",[8],-0.025% [at 18.6 µM]
same,"fluorescence, % of fluorescent control",[9],-0.0323% [at 18.6 µM]
same,activity change,[15],"0.0339% [at 18.6 µM, active compounds read high]"
same,"fluorescence, % of fluorescent control",[10],-0.232% [at 18.6 µM]
same,"fluorescence, % of Rose Bengal",[11],0.0615% [at 18.6 µM]
same,"fluorescence, % of fluorescent control",[12],-0.127% [at 18.6 µM]
same,"fluorescence, % of fluorescein control",[13],-0.051% [at 18.6 µM]
same,"fluorescence, % of fluorescent control",[16],-0.0067% [at 18.6 µM]
